# Test results as given in article PMC8384837, “Expanding the binding specificity for RNA recognition by a PUF domain”.
# Key:
# Test in all cases: yeast three-hybrid, YBZ-1, SC-Leu-His + 0.5 mM 3-AT, 4 days
# Details in all cases: tags: N-Gal4 AD-HA kept; label: inside an RPR1-promoter hybrid RNA with tandem MS2 sites; ssRNA
# [1] = target: PUM1 PUF domain R1-KRF (Homo sapiens, UniProt Q14671 828-1176, S863K;Q867F)
# In short: (§1)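 Pumilio-1 PUF domain libraries, randomized at the three base-contacting residues of each repeat, were co-expressed with matching RNA elements from a centromeric plasmid in strain YBZ-1, which carries a LexA–MS2 coat fusion and a HIS3 reporter. Transformants grew for four days on SC-Leu (input) or on SC-Leu-His + 0.5 mM 3-AT (selection), and the repeat regions were PCR-amplified and Illumina-sequenced. The interaction score is the log change in variant frequency from input to selection. That logarithm is base 2, with a pseudocount of 1 where a variant was absent.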
# [2] = target: PUM1 PUF domain R5-GKR (Homo sapiens, UniProt Q14671 828-1176, C1007G;R1008K;Q1011R)
# In short: as §1
# [3] = target: PUM1 PUF domain R7-RRL (Homo sapiens, UniProt Q14671 828-1176, S1079R;N1080R;E1083L)
# In short: as §1
# [4] = target: PUM1 PUF domain R4-MPT (Homo sapiens, UniProt Q14671 828-1176, N971M;H972P;Q975T)
# In short: as §1
# [5] = target: PUM1 PUF domain R4-GPH (Homo sapiens, UniProt Q14671 828-1176, N971G;H972P;Q975H)
# In short: as §1
# [6] = target: PUM1 PUF domain R3-SCQ (Homo sapiens, UniProt Q14671 828-1176, C935S;R936C)
# In short: as §1
# [7] = target: PUM1 PUF domain R3-VFD (Homo sapiens, UniProt Q14671 828-1176, C935V;R936F;Q939D)
# In short: as §1
# [8] = target: PUM1 PUF domain R3-KPV (Homo sapiens, UniProt Q14671 828-1176, C935K;R936P;Q939V)
# In short: as §1
# [9] = target: PUM1 PUF domain R1-RWD (Homo sapiens, UniProt Q14671 828-1176, S863R;R864W;Q867D)
# In short: as §1
# [10] = target: PUM1 PUF domain R5-TRW (Homo sapiens, UniProt Q14671 828-1176, C1007T;Q1011W)
# In short: as §1
# [11] = target: PUM1 PUF domain R8-RWL (Homo sapiens, UniProt Q14671 828-1176, N1122R;Y1123W;Q1126L)
# In short: as §1
# [12] = target: PUM1 PUF domain R3-VRF (Homo sapiens, UniProt Q14671 828-1176, C935V;Q939F)
# In short: as §1
# [13] = target: PUM1 PUF domain R4-SLY (Homo sapiens, UniProt Q14671 828-1176, N971S;H972L;Q975Y)
# In short: as §1
# [14] = target: PUM1 PUF domain R8-RWC (Homo sapiens, UniProt Q14671 828-1176, N1122R;Y1123W;Q1126C)
# In short: as §1
# [15] = target: PUM1 PUF domain R8-RFR (Homo sapiens, UniProt Q14671 828-1176, N1122R;Y1123F;Q1126R)
# In short: as §1
# [16] = target: PUM1 PUF domain R3-CRM (Homo sapiens, UniProt Q14671 828-1176, Q939M)
# In short: as §1
# [17] = target: T1, PUM1 PUF domain R6-NYV (Homo sapiens, UniProt Q14671 828-1176, Q1047V)
# T1 sequence: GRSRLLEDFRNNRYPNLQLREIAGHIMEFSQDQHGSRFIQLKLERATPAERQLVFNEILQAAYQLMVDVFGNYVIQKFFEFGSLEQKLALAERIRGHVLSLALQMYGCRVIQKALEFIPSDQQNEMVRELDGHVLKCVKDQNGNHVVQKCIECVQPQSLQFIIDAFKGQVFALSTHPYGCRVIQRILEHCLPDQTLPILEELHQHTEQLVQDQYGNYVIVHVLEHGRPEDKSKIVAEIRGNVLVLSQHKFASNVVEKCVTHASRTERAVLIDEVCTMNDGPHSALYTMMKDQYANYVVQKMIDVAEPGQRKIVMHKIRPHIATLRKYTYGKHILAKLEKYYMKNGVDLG
# In short: as §1
# [18] = target: PUM1 PUF domain R3-SVE (Homo sapiens, UniProt Q14671 828-1176, C935S;R936V;Q939E)
# In short: as §1
# [19] = target: PUM1 PUF domain R3-STD (Homo sapiens, UniProt Q14671 828-1176, C935S;R936T;Q939D)
# In short: as §1
# [20] = target: PUM1 PUF domain R3-YRE (Homo sapiens, UniProt Q14671 828-1176, C935Y;Q939E)
# In short: as §1
sequence,measurement,setting,value
GGCUAGAACUAGUGGAUCCCCCGGCGCCCGGCGGCUCGAGCCCGGGUAAGUGUAAAUCGUCUGCAUGCCGCCGGGCGCCAUGCCUGCAGGUCGACUCUAGAAAACAUG,binding signal,[1],3.25 log2 enrichment (interaction score)
GGCUAGAACUAGUGGAUCCCCCGGCGCCCGGCGGCUCGAGCCCGGGUAAGUGUCAAUAGUCUGCAUGCCGCCGGGCGCCAUGCCUGCAGGUCGACUCUAGAAAACAUG,binding signal,[2],6.15 log2 enrichment (interaction score)
GGCUAGAACUAGUGGAUCCCCCGGCGCCCGGCGGCUCGAGCCCGGGUAAGUUUAAAUAGUCUGCAUGCCGCCGGGCGCCAUGCCUGCAGGUCGACUCUAGAAAACAUG,binding signal,[3],6.01 log2 enrichment (interaction score)
GGCUAGAACUAGUGGAUCCCCCGGCGCCCGGCGGCUCGAGCCCGGGUAAGUGUAUAUAGUCUGCAUGCCGCCGGGCGCCAUGCCUGCAGGUCGACUCUAGAAAACAUG,binding signal,[4],2.81 log2 enrichment (interaction score)
same,binding signal,[5],1.26 log2 enrichment (interaction score)
GGCUAGAACUAGUGGAUCCCCCGGCGCCCGGCGGCUCGAGCCCGGGUAAGUGUAAUUAGUCUGCAUGCCGCCGGGCGCCAUGCCUGCAGGUCGACUCUAGAAAACAUG,binding signal,[6],1.65 log2 enrichment (interaction score)
same,binding signal,[7],5.14 log2 enrichment (interaction score)
same,binding signal,[8],3.62 log2 enrichment (interaction score)
GGCUAGAACUAGUGGAUCCCCCGGCGCCCGGCGGCUCGAGCCCGGGUAAGUCUAAAUAGUCUGCAUGCCGCCGGGCGCCAUGCCUGCAGGUCGACUCUAGAAAACAUG,binding signal,[3],5.23 log2 enrichment (interaction score)
GGCUAGAACUAGUGGAUCCCCCGGCGCCCGGCGGCUCGAGCCCGGGUAAGUGUAAAUGGUCUGCAUGCCGCCGGGCGCCAUGCCUGCAGGUCGACUCUAGAAAACAUG,binding signal,[9],2.32 log2 enrichment (interaction score)
GGCUAGAACUAGUGGAUCCCCCGGCGCCCGGCGGCUCGAGCCCGGGUAAGUGUUAAUAGUCUGCAUGCCGCCGGGCGCCAUGCCUGCAGGUCGACUCUAGAAAACAUG,binding signal,[2],2.96 log2 enrichment (interaction score)
GGCUAGAACUAGUGGAUCCCCCGGCGCCCGGCGGCUCGAGCCCGGGUAAGUGUGAAUAGUCUGCAUGCCGCCGGGCGCCAUGCCUGCAGGUCGACUCUAGAAAACAUG,binding signal,[10],0.38 log2 enrichment (interaction score)
GGCUAGAACUAGUGGAUCCCCCGGCGCCCGGCGGCUCGAGCCCGGGUAAGUGUAAAUAGUCUGCAUGCCGCCGGGCGCCAUGCCUGCAGGUCGACUCUAGAAAACAUG,binding signal,[4],3.73 log2 enrichment (interaction score)
same,binding signal,[10],2.78 log2 enrichment (interaction score)
same,binding signal,[11],5.06 log2 enrichment (interaction score)
same,binding signal,[12],4.4 log2 enrichment (interaction score)
same,binding signal,[13],2.48 log2 enrichment (interaction score)
same,binding signal,[2],1.48 log2 enrichment (interaction score)
same,binding signal,[14],4.9 log2 enrichment (interaction score)
same,binding signal,[15],6.72 log2 enrichment (interaction score)
same,binding signal,[16],3.01 log2 enrichment (interaction score)
same,binding signal,[5],4.16 log2 enrichment (interaction score)
same,binding signal,[7],6.45 log2 enrichment (interaction score)
same,binding signal,[17],4.01 log2 enrichment (interaction score)
GGCUAGAACUAGUGGAUCCCCCGGCGCCCGGCGGCUCGAGCCCGGGUAAGCGUAAAUAGUCUGCAUGCCGCCGGGCGCCAUGCCUGCAGGUCGACUCUAGAAAACAUG,binding signal,[11],6.58 log2 enrichment (interaction score)
same,binding signal,[14],4.12 log2 enrichment (interaction score)
same,binding signal,[15],6.81 log2 enrichment (interaction score)
GGCUAGAACUAGUGGAUCCCCCGGCGCCCGGCGGCUCGAGCCCGGGUAAGUGUAAGUAGUCUGCAUGCCGCCGGGCGCCAUGCCUGCAGGUCGACUCUAGAAAACAUG,binding signal,[6],2.27 log2 enrichment (interaction score)
same,binding signal,[18],4.64 log2 enrichment (interaction score)
same,binding signal,[19],2.07 log2 enrichment (interaction score)
same,binding signal,[16],1.46 log2 enrichment (interaction score)
same,binding signal,[20],3.13 log2 enrichment (interaction score)
GGCUAGAACUAGUGGAUCCCCCGGCGCCCGGCGGCUCGAGCCCGGGUAAGUGUAACUAGUCUGCAUGCCGCCGGGCGCCAUGCCUGCAGGUCGACUCUAGAAAACAUG,binding signal,[7],2.56 log2 enrichment (interaction score)
